Among the data in PubChem BioAssay AID588727 (Southern Research Specialized Biocontainment Screening …, 2011) are inhibition and outcome values, retold here.

SMILES strings stand for the structures. Screen size: about 350,000 compounds; about 450 (0.13%) were called active. How the calls were made is not given here. The list is a sample of the results. Entries with a potency or affinity are not part of this list.

This assay in a line: inhibitors of VEEV TC-83 cytopathic effect, confirmation, Vero cells (AID 588727). As to conditions: VEEV TC-83 cytopathic effect inhibition, at 20 µM. In general terms: Damage to the host cells serves as the signal in cytopathic effect assays.
Setting [1] is: stronger effect = higher value unless noted.
The mark [2] stands for this setting: measured here: 10K pilot screen inhibition, stronger effect = higher value.

By inhibition is commonly meant how much of the control response was suppressed. With `CC(CCc1ccccc1)OS(N)(=O)=O` (stereo unspecified), under setting [1], the inhibition is 0.425% [measured here: 10K pilot screen inhibition, stronger effect = higher value] and the outcome was inactive. For the molecule `Cc1n[nH]c(C)c1CCNCc1ccc(OCC(O)CN2CCCCC2)cc1` (stereo unspecified), the inhibition under setting [1] was 0.96% (inactive). `OC(COc1ccc(CNCCc2ccccc2F)cc1)CN1CCCCC1` (stereo unspecified): the inhibition under setting [1] was 4.19% (inactive). With `N/C(=N\OCc1ccc([N+](=O)[O-])cc1)c1ccccn1`, the inhibition under setting [1] was 0.33% (inactive). Take `CC(=O)Nc1ccccc1C(=O)OCC(=O)c1ccccc1Cl`: under setting [1], the inhibition was 0.205% [measured here: 10K pilot screen inhibition, stronger effect = higher value] and the outcome was inactive. As for `CNC(=S)NCc1ccc2[nH]c3c(c2c1)CCCC3`, the inhibition under setting [1] was 0.13% (inactive).

In the case of `CC(C)CC(=O)NCc1ccc2[nH]c3c(c2c1)CCCC3`, the inhibition under setting [1] was 1.23% (inactive). The same measure, in the same setting: in the case of `CC(C)C[C@H]1CNC(=S)N1CC1CCN(CCCCc2ccccc2)CC1` it was “inactive”; in that of `O=C1C2CCCN2C(c2cccs2)N1c1ccc(F)cc1` (stereo unspecified), “inactive”.

As for `COc1cccc(N2C(=O)C3CCCN3C2c2cccs2)c1` (stereo unspecified), the inhibition under setting [1] is 1.22% (inactive).

In the case of `CN(c1ccc(OCC(=O)Nc2cc(Cl)ccc2C(=O)O)cc1)S(=O)(=O)c1ccc(F)cc1`, under setting [1], the inhibition was 1.87% (inactive). `CC(=O)Nc1ccc(S(=O)(=O)N(C)c2ccc(OCC(=O)Nc3ccccc3C(C)=O)cc2)cc1`: the inhibition under setting [1] is 11% (inactive). Turning to `CC(C)CN(C(=O)COc1ccc(C(C)(C)C)cc1)C1CCS(=O)(=O)C1` (stereo unspecified), the inhibition under setting [1] was 12.2% (inactive). For the molecule `CN(C)N=Nc1nc2c(c(=O)n(C)c(=O)n2C)n1C`, under setting [1], the inhibition result was “inactive”. For the molecule `CN(C)N=Nc1nc2c([nH]1)c(=O)n(C)c(=O)n2C`, the inhibition under setting [1] is 1.78% (inactive). Regarding `CN(C(=O)c1cccc(NC(=O)Cc2ccc(NC(=O)C3CCN(C(=O)C4CC4)CC3)cc2)c1)C1CCCCC1`, the inhibition under setting [1] was 0.89% (inactive). The same measure, in the same setting: in the case of `O=C(CSc1nccn1-c1ccc(Cl)cc1)NCc1ccc2c(c1)OCO2` it was 3.2% (inactive); in that of `O=C(Cc1c(Cl)cccc1Cl)OCc1ccccn1`, 1.24% (inactive); in that of `CCOC(=O)Cc1nnc(Nc2cccc(O)c2)c2ccccc12`, 4.42% (inactive).

For `O=C(CN(CC1CCCO1)C(=O)CNS(=O)(=O)c1ccc(Cl)cc1)NCc1ccc(F)cc1` (stereo unspecified), the inhibition under setting [1] was 3.94% (inactive). Still for that read-out and setting: in the case of `COc1cc2nc(N3CCN(C(=O)c4ccco4)CC3)nc(N)c2cc1OC` it was 23.2% (inactive); in that of `COc1cc2nc(N3CCN(c4cc(C)ccc4C)CC3)nc(N)c2cc1OC`, “inactive”; in that of `COC(=O)C1CCN(C(=O)COC(=O)CC(NC(N)=O)c2ccc(Cl)cc2)CC1` (stereo unspecified), 1.27% (inactive). The same measure, in the same setting: in the case of `CSc1nnc2c(n1)OC(c1ccc(C(=O)O)cc1)N(C(C)=O)c1ccccc1-2` (stereo unspecified) it was 0.04% (inactive); in that of `COc1ccc(NC(=O)c2ccco2)c([N+](=O)[O-])c1`, “inactive”. Regarding `O=c1c2c([nH]c3ccccc13)CCCCC2`, the inhibition under setting [1] is 2.45% (inactive). Consider `O=c1c2c([nH]c3ccccc13)CCCC2`, for which the inhibition under setting [1] was 0.1% (inactive).

As to `Fc1ccc(NC(=S)NCc2ccc3c(c2)OCO3)cc1`, under setting [1], the inhibition is 1.24% (inactive). As to `COc1ccc(CCNC(=O)Cn2c(=O)oc3cc(Cl)ccc32)cc1OC`, the inhibition under setting [1] is 1.85% (inactive). Consider `N#C/C(=C\c1ccccc1[N+](=O)[O-])C(=O)NC1CCCCC1`, for which the inhibition under setting [1] was 6.23% (inactive). In the case of `CC1CCCCC1NC(=O)/C(C#N)=C/c1ccccc1F` (stereo unspecified), under setting [1], the inhibition was 10.5% (inactive).

As to `COCCNC(=O)/C(C#N)=C/C=C/c1ccccc1[N+](=O)[O-]`, the inhibition under setting [1] is 55.2% (inactive). As to `O=C(/C=C/c1ccccc1[N+](=O)[O-])NC1CCCC1`, under setting [1], the inhibition result was “inactive”. As for `Cc1ccc(-c2nn(-c3ccccc3)cc2/C=N/n2c(-c3ccncc3)n[nH]c2=S)cc1`, the inhibition under setting [1] is 0.07% (inactive).

Consider `COc1cc(C(=O)NNC(=O)CCOc2ccccc2)cc(OC)c1OC`, for which the inhibition result under setting [1] is “inactive”. As for `O=C(COc1ccc(-c2ccccc2)cc1)NNC(=O)NC1CCCCC1`, under setting [1], the inhibition was 0.67% (inactive).

Regarding `N#Cc1c(NC(=O)c2ccc(Cn3cc(Br)cn3)o2)sc2c1CCCCCC2`, the inhibition entry under setting [1] is “inactive”. As to `COCC1CCCCN1C(=O)c1cccc(OC2CCN(C(=O)C3CC3)CC2)c1` (stereo unspecified), the inhibition entry under setting [1] was “inactive”. Consider `COc1ccc(C(=O)NCc2ccc(F)cc2)cc1S(=O)(=O)N1CCCC1`, for which the inhibition under setting [1] was 10.6% (inactive).

As for `Cc1cc(OC(=O)c2cc(Cl)nc3ccccc23)ccc1Cl`, under setting [1], the inhibition was 2.81% (inactive).

For the molecule `CSCCC(NS(=O)(=O)c1ccc2[nH]c(=O)c(=O)[nH]c2c1)C(=O)O` (stereo unspecified), under setting [1], the inhibition result was “inactive”.

With `CCNC(=O)C1CCCc2c1[nH]c1ccc(Cl)cc21` (stereo unspecified), the inhibition (stronger effect = higher value) is 0.89% (inactive) and the inhibition under setting [2] worked out at 1.04%. `CCOC(=O)C1CCCc2c1[nH]c1ccc(Cl)cc21` (stereo unspecified): the inhibition under setting [1] was 0.82% (inactive). For `COc1ccc(-c2nn(-c3ccccc3)cc2/C=C/C(=O)N2CCOCC2)cc1OC`, the inhibition under setting [1] is 7.65% (inactive). Still for that read-out and setting: in the case of `Cc1cc(C)cc(N(C(=O)c2ccc(Br)o2)C2C=CS(=O)(=O)C2)c1` (stereo unspecified) it was “inactive”; in that of `O=[N+]([O-])c1ccc(/C=N/Nc2nc(NCc3ccccc3)nc(N3CCOCC3)n2)cc1`, 3.18% (inactive); in that of `O=[N+]([O-])c1cccc(/C=N/Nc2nc(NCc3ccccc3)nc(N3CCOCC3)n2)c1`, 2.74% (inactive). For the molecule `COc1ccc2c(c1)OC[C@H]1[C@H]2N2C(=O)c3cc(Br)ccc3NC(=O)[C@@]2(C)[C@H]1c1ccccc1`, the inhibition under setting [1] is 1.07% (inactive). Same read-out and setting: in the case of `O=c1[nH]ncc(N2CCCC2)c1Cl` it was “inactive”.

On to `CC(=O)c1cc(C)ccc1OC(=O)c1ccco1`, for which the inhibition entry under setting [1] was “inactive”. For `CC(NC(=O)c1cccc(S(=O)(=O)N2CCN(Cc3ccccc3)CC2)c1)c1ccc(Br)cc1` (stereo unspecified), under setting [1], the inhibition was 2.86% (inactive). For the molecule `O=C(CCCN1C(=O)/C(=C/c2ccco2)SC1=S)Nc1cccc(C(=O)O)c1`, the inhibition under setting [1] is 11.7% (inactive). Still for that read-out and setting: in the case of `COc1ccc(NC(=O)CCCN2C(=O)/C(=C\c3ccco3)SC2=S)cc1` it was 13.5% (inactive); in that of `O=C(CC(CC(=O)c1ccccc1)c1ccccc1)c1ccccc1`, 1.3% (inactive); in that of `O=C(CC(C(=O)c1ccccc1)c1ccccc1)c1ccccc1` (stereo unspecified), 12.6% (inactive). Turning to `CC(=O)N/C(=C/c1ccc(OS(=O)(=O)c2ccc(C)cc2)cc1)C(=O)NCCCO`, the inhibition entry under setting [1] is “inactive”. For the molecule `NC(=O)N1c2ccccc2C=Cc2ccccc21`, under setting [1], the inhibition is 0.99% (inactive) and the molecule was called inactive. For the molecule `CNC(=O)N1c2ccccc2C=Cc2ccccc21`, the inhibition under setting [1] was 1.28% (inactive). On to `COc1ccc(OCc2cc(C(=O)NCC(C)(C)N3CCOCC3)no2)c(Cl)c1`, for which, under setting [1], the inhibition is 2.39% (inactive). `OC(COCc1cccs1)CN1CCN(c2cccc(Cl)c2)CC1` (stereo unspecified): under setting [1], the inhibition entry is “inactive”. As for `Cc1ccc(/C=C/C(=O)c2ccccc2)cc1`, the inhibition result under setting [1] was “inactive”. The same measure, in the same setting: in the case of `Cc1ccc(C(=O)C=CC=Cc2ccccc2)cc1` it was “inactive”. On the same count and under the same terms, in the case of `CC(C)Cn1cnc2c(SCc3ccccc3Cl)nc(N)nc21` it was 9.3% (inactive). As to `OCCn1cnc2c(SCc3ccccc3)ncnc21`, under setting [1], the inhibition is 6.32% (inactive). Turning to `CCCCn1cnc2c(SCc3ccccc3Cl)nc(N)nc21`, the inhibition under setting [1] is 6.5% (inactive). In the case of `Cn1cnc2c(SCc3ccccc3)ncnc21`, the inhibition entry under setting [1] was “inactive”. In the case of `CCC(C(=O)NCCCN1CCCC1=O)n1c2ccccc2c2nc(=O)cc(C)n21` (stereo unspecified), the inhibition result under setting [1] is “inactive”.

Turning to `CC(C)C(C)NC(=O)CN1C(=O)NC(C)(c2ccc3ccccc3c2)C1=O` (stereo unspecified), under setting [1], the inhibition result was “inactive”. On the same count and under the same terms, in the case of `COc1ccc(-n2c(SC(C)C(=O)Nc3ncc(Cl)cc3Cl)nc3ccccc32)cc1` (stereo unspecified) it was 8.08% (inactive); in that of `COCCn1c(SCC(=O)Nc2ccc(Cl)cn2)nc2ccccc21`, 2.54% (inactive). Take `Cc1cc(SCC(=O)Nc2ncc(Cl)cc2Cl)nc2ccccc12`: the inhibition under setting [1] was 0.95% (inactive).

Take `CC(Sc1nnc(-c2ccccc2)c(-c2ccccc2)n1)C(=O)Nc1ncc(Cl)cc1Cl` (stereo unspecified): under setting [1], the inhibition is 0.85% (inactive).

Take `CCN(CC)S(=O)(=O)c1ccc(NN=c2c(=O)c3ccccc3c2=O)cc1`: the inhibition under setting [1] was 0.93% (inactive).

In the case of `CCOC(=O)C1(CCOC)CCN(C(=O)Cc2ccsc2)CC1`, under setting [1], the inhibition is 0.57% (inactive). Regarding `CCOC(=O)c1cn(Cc2ccccc2)nc1-c1ccccc1`, the inhibition entry under setting [1] is “inactive”. `Cc1cccc(-n2c(C)cc(/C=N\NC(=O)c3ccco3)c2C)c1`: the inhibition under setting [1] was 1.2% (inactive). With `Cc1cc(/C=N\NC(=O)c2cccs2)c(C)n1-c1ccc2ncccc2c1`, the inhibition under setting [1] was 11.1% (inactive). On the same count and under the same terms, in the case of `COCCOC1CCN(C(=O)c2cc(COc3ccc(F)cc3F)on2)CC1` it was 1.37% (inactive). With `CCOC(=O)c1c2c(c(=S)n(-c3ccccc3)c1N)CCC2`, the inhibition reads like this: (stronger effect = higher value) 4.5% (inactive); under setting [2], 3.38%. As for `CCOC(=O)c1c(SC)n(-c2ccccc2)c(=S)n(-c2ccccc2)c1=O`, the inhibition under setting [1] was 0.87% (inactive). With `COc1ccc(CSC(=N)N)cc1[N+](=O)[O-]`, the inhibition under setting [1] was 4.91% (inactive). `CCOc1ccc(CSC(=N)N)cc1[N+](=O)[O-]`: under setting [1], the inhibition is 9.41% (inactive). Take `Nc1nc(N)nc(-c2cccc(Cl)c2)n1`: the inhibition under setting [1] was 1.28% (inactive). With `COc1ccccc1CN1CCN(C(=O)c2cccc3ccccc23)CC1`, the inhibition entry under setting [1] was “inactive”. Same read-out and setting: in the case of `Cc1ccc2c(CC(=O)Nc3nc(C)cs3)coc2c1` it was 5.51% (inactive).

Regarding `Cc1cc2occ(CC(=O)Nc3nccs3)c2cc1C(C)C`, the inhibition under setting [1] is 0.63% (inactive). In the case of `Cc1c(N(C)S(=O)(=O)c2cccc(C(=O)NCC3CCCO3)c2)c(=O)n(-c2ccccc2)n1C` (stereo unspecified), the inhibition under setting [1] was 1.98% (inactive). For the molecule `NC(=O)C1CCN(C(=O)c2cc(S(=O)(=O)N3CCOCC3)c(Cl)cc2Cl)CC1`, the inhibition under setting [1] was 0.6% (inactive).

Consider `Cc1nn(-c2ccc(C(=O)O)cc2)c(=O)c2ccccc12`, for which the inhibition under setting [1] was 0.65% (inactive). `COc1ccc(CCNC(=O)CSc2nc(=O)[nH]c3c2CCC3)cc1OC`: the inhibition under setting [1] was 0.77% (inactive). For `COc1ccc(CC(=O)OCC(=O)Nc2ncc(Cl)c(C)c2Cl)cc1`, the inhibition under setting [1] is 5.2% (inactive).

With `COc1ccccc1/C=C/C(=O)c1ccc(Cl)cc1`, under setting [1], the inhibition result was “inactive”. With `COc1ccccc1/C=C/C(=O)c1ccccc1`, the inhibition under setting [1] is 26.1% (inactive). For the molecule `COc1ccccc1C(=O)N(Cc1ccco1)C1CCS(=O)(=O)C1` (stereo unspecified), the inhibition under setting [1] was 0.87% (inactive). Still for that read-out and setting: in the case of `CCCCNC(=O)[C@@H]1CCCN1S(=O)(=O)c1cccc2cccnc12` it was “inactive”; in that of `O=C(Cc1ccc(NC(=O)C2CCN(C(=O)c3ccccc3)CC2)cc1)Nc1cccc(C(=O)N2CCCC2)c1`, “inactive”.
